Experimental findings from PMC5540273 (PLoS ONE, 2017) are described below.

Test systems include S6K1; SBK1; SGK2; SGK3; SGK; SIK2; SIK; SLK; SNRK; SRC.
Common to all, as to details: concentration: 1 μM, replicates: in singlicate; n = 1
The subject of experiment [1] is RPS6KA5(Kin.Dom.2-C-terminal).
Experiment [2] relates to T1, RSK1(Kin.Dom.1-N-terminal).
T1 construct: gene RPS6KA1

Experiment [3] relates to T2, RSK1(Kin.Dom.2-C-terminal).
T2 construct: gene RPS6KA1

In experiment [4] the test system is T3, RSK2(Kin.Dom.1-N-terminal).
T3 construct: gene RPS6KA3

Experiment [5] relates to T4, RSK2(Kin.Dom.2-C-terminal).
T4 construct: gene RPS6KA3

In experiment [6] the test system is T5, RSK3(Kin.Dom.1-N-terminal).
T5 construct: gene RPS6KA2

For experiment [7], the system named is T6, RSK3(Kin.Dom.2-C-terminal).
T6 construct: gene RPS6KA2

In experiment [8] the test system is T7, RSK4(Kin.Dom.1-N-terminal).
T7 construct: gene RPS6KA6

In experiment [9] the test system is T8, RSK4(Kin.Dom.2-C-terminal).
T8 construct: gene RPS6KA6

The subject of another experiment is T9, SNARK.
T9 construct: gene NUAK2

The structures appear in SMILES notation.
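Also: KINOMEscan kinase panel screen.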

Take `c1ccc(-c2ccc3c(-c4ccnc(Nc5ccc6c(c5)OCCO6)n4)cnn3n2)cc1` [GW818941]: the “%Inh” value in [1] was 7%; in experiment [2] it was 0%; in [3], 2%; in experiment [4], 0%; in experiment [5], 23%; in experiment [6], 0%. Besides, the “%Inh” value in experiment [7] is recorded as 3%; in experiment [8], 0%; in experiment [9], 4%; with S6K1, 3%; in the experiment with SBK1, 7%; with SGK2, 0%. Also, the “%Inh” value in the experiment with SGK3 stood at 8%; in the experiment with SGK it was 12%; in the experiment on SIK2, 10%; in the experiment with SIK it was 3%; with SLK it was 20%; in the experiment with SNARK, 4%. Besides, the “%Inh” value in the experiment on SNRK and in the experiment with SRC was 0% each time.
Take `CCc1nc(-c2cccc(C)c2)c(-c2ccnc(NC(=O)c3ccccc3)c2)s1`: the “%Inh” value was 1% in experiment [1]; 0% in [2]; 53% in experiment [3]; 0% in [4]; 39% in experiment [5]; 0% in experiment [6]. The “%Inh” value in [7] came to 5%; in [9], 46%; in the experiment with S6K1 it was 0%; in the experiment with SBK1, 5%; in the experiment with SGK2, 17%; with SGK3, 0%. Moreover, the “%Inh” value worked out at 13% with SGK; 0% with SIK2; 25% with SIK; 0% in the experiment with SLK; 0% in the experiment with SNARK; 19% in the experiment on SNRK. The “%Inh” value with SRC amounted to 5%.
For the molecule `Cn1ccc2ncnc(Nc3ccc(Oc4cccc(Cl)c4)c(Cl)c3)c21`, the “%Inh” value is on record as 11% in experiment [1]; 13% in [2]; 0% in experiment [3]; 20% in experiment [4]; 0% in experiment [5]; 19% in experiment [6]. Further, the “%Inh” value is reported as 10% in experiment [7]; 29% in experiment [8]; 14% in experiment [9]; 0% in the experiment on S6K1; 15% in the experiment with SBK1; 11% in the experiment on SGK2. In addition, the “%Inh” value with SGK3 was 10%; with SGK, 0%; with SIK2 it was 0%; in the experiment with SIK it was 37%; in the experiment on SLK, 33%; with SNARK, 13%. Also, the “%Inh” value with SNRK turned out to be 0%; in the experiment with SRC it was 12%.
For `CCC(CC)(CC)n1cnc2c(N)ncnc21` [SKF-97620], the “%Inh” value in experiment [1] is listed as 4%; in experiment [2], 0%; in experiment [3], 34%; in experiment [4], 41%; in [5] it was 10%; in [6], 0%. The “%Inh” value in experiment [7] was determined as 22%; in [8] it was 40%; in [9] it was 2%; in the experiment with S6K1, 16%; in the experiment on SBK1 it was 51%; in the experiment on SGK2 it was 3%. Moreover, the “%Inh” value with SGK3 turned out to be 15%; in the experiment with SGK it was 0%; in the experiment on SIK2, 1%; with SIK, 0%; in the experiment with SLK it was 24%; in the experiment on SNARK, 28%. Further, the “%Inh” value worked out at 30% in the experiment on SNRK and 0% in the experiment on SRC.
Consider `Nc1nccc2scc(-c3ccc4c(c3)CCN4C(=O)Cc3cc(F)ccc3F)c12` [GSK2587663], for which the “%Inh” value in experiment [1] is reported as 0%; in experiment [2], 12%; in [3], 15%; in experiment [4], 3%; in experiment [5] it was 7%; in experiment [6], 29%. In addition, the “%Inh” value in [7] was found to be 0%; in [8] it was 0%; in experiment [9] it was 13%; in the experiment on S6K1 it was 0%; in the experiment on SBK1, 11%; with SGK2, 0%. In addition, the “%Inh” value with SGK3 stood at 0%; in the experiment with SGK it was 0%; with SIK2, 0%; with SIK, 0%; with SLK, 13%; in the experiment with SNARK, 0%. The “%Inh” value in the experiment with SNRK is recorded as 8%; in the experiment on SRC it was 0%.
For `COc1ccc(Nc2nccc(N3CCC(NC(=O)c4cccc(NC(C)=O)c4)C3)n2)cc1` (stereo not drawn) [GSK1379732], the “%Inh” value in [1] turned out to be 20%; in experiment [2] it was 0%; in experiment [3], 0%; in [4], 0%; in [5], 16%; in experiment [6], 23%. Further, the “%Inh” value turned out to be 6% in experiment [7]; 0% in experiment [8]; 27% in experiment [9]; 0% with S6K1; 21% in the experiment with SBK1; 3% in the experiment with SGK2. Also, the “%Inh” value in the experiment with SGK3 is on record as 3%; with SGK it was 15%; with SIK2, 0%; with SIK it was 0%; in the experiment on SLK it was 6%; in the experiment on SNARK it was 3%. For the same molecule, the “%Inh” value in the experiment with SNRK and in the experiment with SRC was 0% each time.
For `Cl.Cl.c1ccc(-c2cc3ccncc3cc2OC2CCNCC2)cc1` [GSK1122999], the “%Inh” value worked out at 8% in experiment [1]; 22% in experiment [2]; 21% in experiment [3]; 9% in experiment [4]; 55% in [5]; 0% in experiment [6]. For the same molecule, the “%Inh” value in [7] was 6%; in experiment [8], 0%; in experiment [9], 30%; with S6K1, 7%; in the experiment with SBK1, 12%; in the experiment with SGK2, 7%. Further, the “%Inh” value turned out to be 11% in the experiment with SGK3; 0% in the experiment with SGK; 0% in the experiment with SIK2; 0% with SIK; 40% with SLK; 23% in the experiment with SNARK. Besides, the “%Inh” value worked out at 14% with SNRK and 0% in the experiment on SRC.
For `COc1ccc(Nc2nccc(N3CCC(NC(=O)Nc4ccc5c(c4)OCO5)C3)n2)cc1` (stereo not drawn) [GSK1379745], the “%Inh” value is listed as 0% in experiment [1]; 0% in experiment [2]; 8% in [3]; 10% in experiment [4]; 0% in [5]; 17% in experiment [6]. In addition, the “%Inh” value in experiment [7] was 19%; in experiment [8], 0%; in [9], 41%; in the experiment on S6K1 it was 0%; in the experiment with SBK1, 21%; in the experiment on SGK2 it was 6%. Moreover, the “%Inh” value in the experiment with SGK3 stood at 6%; in the experiment on SGK, 1%; in the experiment with SIK2, 0%; in the experiment on SIK it was 6%; with SLK, 27%; in the experiment on SNARK it was 8%. Further, the results for the “%Inh” value in the experiment with SNRK and with SRC were 0% and 22%, respectively.
